Data taken from PubChem BioAssay AID488969 (Vanderbilt High Throughput Screening Facility, 2010).
In all, about 110,000 compounds were measured (“z-score”: median about -0.1, highest 2% from about 2 on). The list comes from a sample in which the highest values are over-represented; it also holds similar structures and randomly drawn compounds. Calls of active or inactive are those of the source.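 How the source made its calls: active means z-score in the third read window above 3 or below -3; inactive means the rest.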

The compounds below were run against Metabotropic glutamate receptor 8 (Rattus norvegicus) (UniProt P70579) (assay: mGluR8 Gi/Go-coupled signaling modulation – cell-based, rat, thallium flux, HTS, primary screen (AID 488969)). Conditions: HEK293 rat mGluR8, GIRK (G protein-gated inwardly rectifying potassium channel) thallium flux, FluoZin2; at 10 µM; stronger effect = higher value; submaximal glutamate (EC20) added with thallium.
Metabotropic glutamate receptor 8 (Rattus norvegicus), sequence (P70579 whole entry, looked up): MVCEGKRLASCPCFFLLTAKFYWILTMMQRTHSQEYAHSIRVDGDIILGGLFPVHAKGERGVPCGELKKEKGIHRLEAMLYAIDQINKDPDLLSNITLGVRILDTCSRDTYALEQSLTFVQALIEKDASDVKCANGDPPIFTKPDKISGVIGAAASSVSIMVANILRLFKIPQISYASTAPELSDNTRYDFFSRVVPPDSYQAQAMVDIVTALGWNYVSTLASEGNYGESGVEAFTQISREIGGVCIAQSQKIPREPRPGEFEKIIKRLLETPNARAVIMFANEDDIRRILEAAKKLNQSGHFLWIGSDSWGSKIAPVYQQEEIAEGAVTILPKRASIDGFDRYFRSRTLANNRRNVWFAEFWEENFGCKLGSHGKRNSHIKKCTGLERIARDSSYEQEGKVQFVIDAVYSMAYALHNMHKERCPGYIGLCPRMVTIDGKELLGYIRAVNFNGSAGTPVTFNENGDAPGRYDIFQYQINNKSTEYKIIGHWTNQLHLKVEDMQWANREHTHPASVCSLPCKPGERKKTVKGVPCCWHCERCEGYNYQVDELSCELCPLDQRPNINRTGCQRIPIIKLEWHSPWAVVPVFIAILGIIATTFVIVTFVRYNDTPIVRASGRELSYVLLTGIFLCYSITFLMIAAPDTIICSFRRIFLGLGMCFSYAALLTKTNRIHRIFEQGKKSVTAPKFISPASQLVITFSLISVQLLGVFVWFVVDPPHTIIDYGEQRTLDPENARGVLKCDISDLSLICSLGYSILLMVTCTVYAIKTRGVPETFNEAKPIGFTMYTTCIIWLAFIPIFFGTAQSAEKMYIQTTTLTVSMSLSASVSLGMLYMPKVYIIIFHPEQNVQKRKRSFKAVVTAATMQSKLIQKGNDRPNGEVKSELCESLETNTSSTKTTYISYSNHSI

Structure (SMILES) | z-score
COc1ccccc1NC(=O)CNC(=O)c1ccccc1C | 0.371
COc1cccc(C(=O)NCc2cn3ccsc3n2)c1 | 15.2 (active)
CC(=O)c1cccc(NC(=S)NC2CC2)c1 | -0.023
CSc1ccccc1NC(=O)CN(c1ccccc1Br)S(C)(=O)=O | 2.04
CC(C)(C)c1nnc(N/N=C/c2ccccc2)n(N)c1=O | 2.74
COC(=O)C(NC(=O)COc1ccccc1)(Nc1nc2c(s1)CCCC2)C(F)(F)F (configuration not stated) | 2.96
COc1cc(OC)c(NC(=O)CCNC(=O)Cn2cnc3ccccc3c2=O)cc1Cl | 2.94
CCOC(=O)c1c(NC(=S)Nc2ccccc2)sc2c1CCCCC2 | 3.94 (active)
CCOc1ccc(C(=O)CN2CCN(S(=O)(=O)c3ccc(Br)cc3)CC2)cc1 | 4.08 (active)
CC1CCC(C(C)C)C(OC(=O)CSc2nc(N)cc(=O)[nH]2)C1 (configuration not stated) | -0.124
CC(c1ccco1)N(C(=O)c1ccccc1NS(=O)(=O)c1ccc(Cl)cc1)c1ccccn1 (configuration not stated) | -0.362
Cc1cc(C)c2nc(SCC(=O)N3CC(=O)Nc4ccccc43)c(C#N)cc2c1 | -0.188
CCOC(=O)c1[nH]c(C)c(C(=O)NC2CCCCCC2)c1C | 0.781
CCc1ccc(Nc2nnc(SCn3nnc4ccccc4c3=O)s2)cc1 | -0.292
O=C(CCCc1nc(-c2ccc(Cl)cc2)no1)N1CCOCC1 | 3.9 (active)
Cc1nc(NCCCO)c(C#N)c2c1COC(C)(C)C2 | 1.53
COC(=O)c1ccc(C(=O)NC(=S)Nc2nc3c(s2)CCCC3)cc1 | 9.51 (active)
CN(CC(=O)Nc1ccccc1Br)Cc1nc2ccccc2c(=O)[nH]1 | 0.733
Cc1cc(C)cc(C(=O)NCC(=O)OCC(=O)N2c3ccccc3NC(=O)C2(C)C)c1 | -0.138
O=C(C/C(=N\NC(=O)c1ccccc1Br)C(F)(F)F)c1cccs1 | 0.65
CCOc1ccccc1C1CC(c2ccc(F)cc2)Nc2nc(N)nn21 (configuration not stated) | -0.0345
Cc1nn(-c2ccccc2)c(Cl)c1C(=O)OC(C)C(=O)Nc1ccc2c(c1)OCO2 (configuration not stated) | -0.936
CC(C)(C)S(=O)c1cccs1 (configuration not stated) | 0.555

Structure (SMILES) | z-score
Cc1ccc(NC(=O)COc2ccccc2)c(NC(=O)c2ccccc2C)c1 | 0.00484
COc1cc(C2CC(=O)c3c(ccc4ccccc34)N2)ccc1O (configuration not stated) | 0.11
CN(CC(=O)NC(=O)NCc1ccccc1)Cc1ccc(Cl)cc1 | -0.334
COCCN1C(=O)c2ccccc2C(C(=O)NCC2CCCO2)C1c1c[nH]c2ccccc12 (configuration not stated) | -0.121
CCC(=O)NC(=S)Nc1ccc(NC(=O)COc2ccc(Cl)c(C)c2)cc1 | -0.0852
CC(C)c1nc(N2CCCC2)c(C#N)c2c1CCCC2 | 0.908
CCCC1Cc2nc(N3CCCCC3)c(C#N)cc2CO1 (configuration not stated) | 0.443
CC1CN(C(=O)CSc2nc(-c3ccc(F)cc3)cs2)CC(C)O1 (configuration not stated) | -0.898
O=C(Nc1nnc(-c2ccccc2)o1)c1cccc(N2C(=O)CCC2=O)c1 | -0.326
Cc1ccc([N+](=O)[O-])cc1NC(=S)NC(=O)c1ccco1 | 7.69 (active)
Cn1c(=O)c2c(O)cc(=O)[nH]c2n(-c2ccccc2)c1=O | -0.00781
COc1ccc(Nc2nc(N3CCCCC3)nc3ccccc23)c(OC)c1 | 2.6
Cc1ccccc1NC(=O)c1csc2c1CCCC2 | -0.435
Cc1ccc2cccc(S(=O)(=O)Nc3c(C)n(C)n(-c4ccccc4)c3=O)c2n1 | -0.0715
C=CCOc1ccc(CNn2c(C)n[nH]c2=S)cc1OC | 0.17
Cc1nc2ccccc2cc1C(=O)N/N=C/c1cccs1 | -0.0999
CC(=O)c1c(C)[nH]c(C(=O)OCC(=O)Nc2cccc(S(=O)(=O)N3CCCC3)c2)c1C | 0.16
CC(C)NC(=S)NC(=O)c1ccc(Cl)cc1Cl | 13.8 (active)
COc1ccc(OCCN2CCN(C3CC(=O)N(CCC(C)C)C3=O)CC2)cc1 (configuration not stated) | -0.363
COc1cc(-c2nc(-c3ccc(NC(=O)c4ccc5c(c4)OCO5)cc3)no2)cc(OC)c1OC | 0.262
CC(=O)N1CCN(S(=O)(=O)c2ccc(S(=O)(=O)NCC(C)C)cc2)CC1 | -0.0339
O=C(O/N=C/c1ccc2c(c1)OCO2)c1ccccc1Cl | 0.0816
COc1cccc(-c2cc(C(=O)NC3CCCC3)no2)c1 | 5.04 (active)

Structure (SMILES) | z-score
O=c1[nH]c2cc3c(cc2cc1C(c1nnnn1C1CCCCC1)N1CCSCC1)OCCO3 (configuration not stated) | 0.278
C=CCC(NCc1ccccc1)c1ccc(C)o1 (configuration not stated) | 0.143
CCNS(=O)(=O)c1cc(S(C)(=O)=O)ccc1Cl | 8.32 (active)
C=CCn1c(N)c(C(=O)Nc2ccc(C)c(C)c2)c2nc3ccccc3nc21 | 0.661
O=[N+]([O-])c1ccc(NC(=S)NCCc2ccc(Cl)cc2)cc1 | 0.129
Cc1ccc(S(=O)(=O)N2CCCC2C(=O)Nc2cc(C)on2)cc1 (configuration not stated) | 0.4
Cc1cccc(-n2cc[nH]c2=S)c1 | 0.0616
CCn1nnc(NC(=O)c2cccnc2Cl)n1 | -0.48
CCc1ccc(Nc2nnc(SCC(=O)Nc3cccc(S(=O)(=O)NC4=NCCCCC4)c3)s2)cc1 | -0.205
Cc1ccc(S(=O)(=O)CC(=O)Nc2ccc(S(=O)(=O)Nc3onc(C)c3C)cc2)cc1 | 2.41
COc1cccc(C(=O)/C=C/c2ccc(SC)cc2)c1 | 0.0506
Cc1cccc(C(=O)Oc2csc(=S)n2C(=O)c2cccc(C)c2)c1 | 0.282
O=C(NCC1CCCO1)C(c1cccs1)N(C(=O)c1ccc(-c2ccccc2)[nH]1)C1CCCC1 (configuration not stated) | -0.0712
CCCCC(=O)Nc1cc(C(=O)NCCc2ccccc2)ccc1Cl | 0.145
CCOC(=O)c1c(CN2CCOCC2)n(-c2ccccc2)c2cc(Br)c(O)c(CN(C)C)c12 | -0.781
COc1ccc(-c2cc(C(F)(F)F)nc(SCC(N)=O)n2)cc1 | 0.362
O=C(NC(=S)Nc1ccc(CN2CCOCC2)cc1)c1ccc([N+](=O)[O-])cc1 | 0.649
CC1=C(C(=O)Nc2ccc(F)cc2)C(c2ccc(C)o2)C2=C(CC(C)(C)CC2=O)N1 (configuration not stated) | 0.288
CC1Cc2cc(/C(O)=C3/C(=O)C(=O)N(CCCn4ccnc4)C3c3ccco3)ccc2O1 (configuration not stated) | -0.193
Cc1cc(C)n(-c2ccc(C(=O)OCC(=O)Nc3ccc(Cl)cc3[N+](=O)[O-])cc2)n1 | -0.362
CCCN(CCC)C1=N/C(=C\c2ccco2)C(=O)N1c1ccccc1 | -0.536
